Experimental data from the supplement of paper PMC10127200.
Structures can show the parent of a compound that is named as a salt.

What follows are compounds tested on 786-O (assay: Euclidean distance of Cell Painting phenotypic profile (signed KS, 77 features) to DMSO centroid (dimensionless distance); 5 or 10 uM (library dependent); higher = stronger phenotypic change vs DMSO (phenoactivity)). Conditions: 48 h.
How it was run: (§1)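 Phenoactivity is defined as the Euclidean distance from a compound profile to the median vehicle profile. Each profile comprised 77 Harmony features, scored as signed Kolmogorov-Smirnov statistics versus same-plate vehicle wells, then plate-position corrected, correlation-weighted and replicate-averaged at the top dose. Five cancer lines and one healthy fibroblast line were exposed to library compounds for 48 h at 10 or 5 uM (0.1% DMSO final).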

| SMILES | Euclidean distance |
| --- | --- |
| C[N+](C)(C)NCCC(=O)[O-] [Mildronate] | 1.41 |
| Cc1c(F)cc(C(=O)NC2CC2)cc1-c1ccc(C(=O)NCC(C)(C)C)cn1 | 1.17 |
| COc1cc2c(cc1OC)CC(=O)N(CCCN(C)C[C@H]1Cc3cc(OC)c(OC)cc31)CC2 [Ivabradine HCl] | 1.05 |
| CN(C)CCc1c[nH]c2ccc(C[C@H]3COC(=O)N3)cc12 [Zolmitriptan] | 1.26 |
| CC(=O)Oc1cc(C(F)(F)F)ccc1C(=O)O [Triflusal] | 1.03 |
| COc1ccnc(C[S+]([O-])c2nc3cc(OC(F)F)ccc3[nH]2)c1OC (configuration not stated) [Pantoprazole] | 1.16 |
| COc1ccnc2[nH]cc(C(=O)C(=O)N3CCN(C(=O)c4ccccc4)C[C@H]3C)c12 | 0.998 |
| COC1CCN(C(=O)c2cc(Cc3n[nH]c(=O)c4ccccc34)ccc2F)CC1 | 1.09 |
| CSc1ccc2c(c1)N(CCC1CCCCN1C)c1ccccc1S2 (configuration not stated) [Thioridazine hydrochloride] | 2.83 |
| CCOc1ccc2c(c1)C(C)=CC(C)(C)N2 [Ethoxyquin] | 0.933 |
| Cc1[nH]c2ccccc2c1CCNCc1ccc(/C=C/C(=O)NO)cc1 [Panobinostat] | 3.44 |
| COc1cccc2cc(-c3nc([C@H]4CC[C@H](C(=O)O)CC4)n4ncnc(N)c34)[nH]c12 | 2.33 |
| O=C(O)c1ccc2nc(-c3cc(Cl)cc(Cl)c3)oc2c1 [Tafamidis] | 1.52 |
| N#CC(c1ccc(Cl)cc1)c1c(Cl)cc(-n2ncc(=O)[nH]c2=O)cc1Cl (configuration not stated) [Diclazuril] | 1.07 |
| O=C(O)Cc1ccc(-c2ccccc2)cc1 [4-Biphenylacetic acid] | 1.14 |
| CC1(C)S[C@@H]2[C@H](NC(=O)Cc3ccccc3)C(=O)N2[C@H]1C(=O)O [Benzylpenicillin potassium] | 1.15 |
| C[C@H](CCC(=O)O)[C@H]1CC[C@H]2[C@@H]3[C@H](O)C[C@@H]4C[C@H](O)CC[C@]4(C)[C@H]3C[C@H](O)[C@]12C [Cholic acid] | 1.14 |
| CCN1CCN(Cc2ccc(Nc3ncc(F)c(-c4cc(F)c5nc(C)n(C(C)C)c5c4)n3)nc2)CC1 | 5.75 |
| O=C(O)c1cc(=O)c2ccccc2o1 [Chromocarb] | 1.02 |
| CC1=CC(=O)c2ccccc2C1=O [Menadione] | 1.12 |
| CC(C)C[C@H](NC(=O)[C@H]1O[C@@H]1C(=O)O)C(=O)NCCCCN=C(N)N | 1.31 |
| CC[C@@H]([C@H](C)O)n1ncn(-c2ccc(N3CCN(c4ccc(OC[C@@H]5CO[C@@](Cn6cncn6)(c6ccc(F)cc6F)C5)cc4)CC3)cc2)c1=O [Posaconazole] | 3.81 |
| CN1C(=O)C(C)(C)Oc2c(-c3cn(C)c(=O)c4[nH]ccc34)cc(S(C)(=O)=O)cc21 | 4.28 |
| O=C(O)c1ccc(-n2nc(-c3ccccc3O)nc2-c2ccccc2O)cc1 [Deferasirox] | 2.29 |
| Cc1cccc(C)c1NC(=O)C1CCCCN1C (configuration not stated) [Mepivacaine HCl] | 1.26 |
| CC(=O)O/N=C1\C(=O)N(Cc2cc(Cl)ccc2Cl)c2ccc(Cl)cc21 | 0.757 |
| Cc1cn([C@H]2C[C@H](N=[N+]=[N-])[C@@H](CO)O2)c(=O)[nH]c1=O [Zidovudine] | 1.52 |
| NC(=O)c1ccc(OCCCN2CC3CCCC3C2)cc1 (configuration not stated) | 1.32 |

What follows are compounds tested on A549 in the same assay as above. Conditions: 48 h.
How it was run: as §1

| SMILES | Euclidean distance |
| --- | --- |
| CN1CCN(Cc2ccc(Nc3ncc(Cl)c(Nc4ccccc4S(=O)(=O)N(C)C)n3)cc2)CC1 | 3.57 |
| O=C1c2c(O)ccc(O)c2C(=O)c2c(NCCNCCO)ccc(NCCNCCO)c21 [Mitoxantrone 2HCl] | 5.26 |
| Oc1ccc(Cl)c2cccnc12 [Cloxiquine] | 2.13 |
| CO[C@H]1C[C@@H]2CC[C@@H](C)[C@@](O)(O2)C(=O)C(=O)N2CCCC[C@H]2C(=O)O[C@H]([C@H](C)C[C@@H]2CC[C@@H](OP(C)(C)=O)[C@H](OC)C2)CC(=O)[C@H](C)/C=C(\C)[C@@H](O)[C@@H](OC)C(=O)[C@H](C)C[C@H](C)/C=C/C=C/C=C/1C [Ridaforolimus (Deforolimus. MK-8669)] | 1.98 |
| CCN(CC)CC(=O)Nc1c(C)cccc1C [Lidocaine] | 0.785 |
| O=C(O)c1cn(-c2ccc(F)cc2)c2cc(N3CCNCC3)c(F)cc2c1=O [Sarafloxacin HCl] | 0.812 |
| C=CCN1CCCC1CNC(=O)c1cc2nn[nH]c2cc1OC (configuration not stated) [Alizapride HCl] | 1.43 |
| CCOc1ccc(Cc2cc([C@@H]3O[C@H](CO)[C@@H](O)[C@H](O)[C@H]3O)ccc2Cl)cc1 [Dapagliflozin propanediol monohydrate] | 0.644 |
| C[C@@H]1O[C@@H]1P(=O)(O)O [Fosfomycin Disodium] | 0.52 |
| CN[C@@H](C)C(=O)N[C@H](C(=O)N1CCC[C@H]1C(=O)Nc1snnc1-c1ccccc1)C1CCCCC1 | 1.58 |
| COc1ccc2cc(C(=O)O)ccc2c1 [6-Methoxy-2-naphthoic acid] | 0.63 |
| C[N+](C)(C)NCCC(=O)[O-] [Mildronate] | 1.05 |
| Cc1c(F)cc(C(=O)NC2CC2)cc1-c1ccc(C(=O)NCC(C)(C)C)cn1 | 0.619 |
| COc1cc2c(cc1OC)CC(=O)N(CCCN(C)C[C@H]1Cc3cc(OC)c(OC)cc31)CC2 [Ivabradine HCl] | 1.49 |
| CN(C)CCc1c[nH]c2ccc(C[C@H]3COC(=O)N3)cc12 [Zolmitriptan] | 1.23 |
| CC(=O)Oc1cc(C(F)(F)F)ccc1C(=O)O [Triflusal] | 1.2 |
| COc1ccnc(C[S+]([O-])c2nc3cc(OC(F)F)ccc3[nH]2)c1OC (configuration not stated) [Pantoprazole] | 0.522 |
| COc1ccnc2[nH]cc(C(=O)C(=O)N3CCN(C(=O)c4ccccc4)C[C@H]3C)c12 | 1.1 |
| COC1CCN(C(=O)c2cc(Cc3n[nH]c(=O)c4ccccc34)ccc2F)CC1 | 1.25 |
| CSc1ccc2c(c1)N(CCC1CCCCN1C)c1ccccc1S2 (configuration not stated) [Thioridazine hydrochloride] | 2.98 |

| SMILES | Euclidean distance |
| --- | --- |
| CCOc1ccc2c(c1)C(C)=CC(C)(C)N2 [Ethoxyquin] | 1.17 |
| Cc1[nH]c2ccccc2c1CCNCc1ccc(/C=C/C(=O)NO)cc1 [Panobinostat] | 4.4 |
| COc1cccc2cc(-c3nc([C@H]4CC[C@H](C(=O)O)CC4)n4ncnc(N)c34)[nH]c12 | 2.18 |
| O=C(O)c1ccc2nc(-c3cc(Cl)cc(Cl)c3)oc2c1 [Tafamidis] | 0.941 |
| N#CC(c1ccc(Cl)cc1)c1c(Cl)cc(-n2ncc(=O)[nH]c2=O)cc1Cl (configuration not stated) [Diclazuril] | 1.53 |
| O=C(O)Cc1ccc(-c2ccccc2)cc1 [4-Biphenylacetic acid] | 1.09 |
| CC1(C)S[C@@H]2[C@H](NC(=O)Cc3ccccc3)C(=O)N2[C@H]1C(=O)O [Benzylpenicillin potassium] | 0.89 |
| C[C@H](CCC(=O)O)[C@H]1CC[C@H]2[C@@H]3[C@H](O)C[C@@H]4C[C@H](O)CC[C@]4(C)[C@H]3C[C@H](O)[C@]12C [Cholic acid] | 0.83 |
| CCN1CCN(Cc2ccc(Nc3ncc(F)c(-c4cc(F)c5nc(C)n(C(C)C)c5c4)n3)nc2)CC1 | 5.05 |
| O=C(O)c1cc(=O)c2ccccc2o1 [Chromocarb] | 0.437 |
| CC1=CC(=O)c2ccccc2C1=O [Menadione] | 0.782 |
| CC(C)C[C@H](NC(=O)[C@H]1O[C@@H]1C(=O)O)C(=O)NCCCCN=C(N)N | 1.07 |
| CC[C@@H]([C@H](C)O)n1ncn(-c2ccc(N3CCN(c4ccc(OC[C@@H]5CO[C@@](Cn6cncn6)(c6ccc(F)cc6F)C5)cc4)CC3)cc2)c1=O [Posaconazole] | 2.06 |
| CN1C(=O)C(C)(C)Oc2c(-c3cn(C)c(=O)c4[nH]ccc34)cc(S(C)(=O)=O)cc21 | 2.7 |
| O=C(O)c1ccc(-n2nc(-c3ccccc3O)nc2-c2ccccc2O)cc1 [Deferasirox] | 2.01 |
| Cc1cccc(C)c1NC(=O)C1CCCCN1C (configuration not stated) [Mepivacaine HCl] | 0.773 |
| CC(=O)O/N=C1\C(=O)N(Cc2cc(Cl)ccc2Cl)c2ccc(Cl)cc21 | 0.621 |
| Cc1cn([C@H]2C[C@H](N=[N+]=[N-])[C@@H](CO)O2)c(=O)[nH]c1=O [Zidovudine] | 0.708 |
| NC(=O)c1ccc(OCCCN2CC3CCCC3C2)cc1 (configuration not stated) | 1.16 |
